This note sets out measurements from the supplement of paper PMC7156485.

Each structure is given as a SMILES string. ± gives the standard deviation of the averaged measurements.

Holding throughout (conditions): concentration: 10 µM; 24 h
The test system of test [1] is HCC1569. The experiment in a line: cell number relative to DMSO (% of DMSO); higher = more cells (less growth inhibition / toxicity). A digest of the protocol: (§1)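 Six fields per well were imaged at ×10 after the cells were fixed in 3.7% formaldehyde and stained with a rabbit anti-H1.0 antibody, an AlexaFluor 647 secondary and DAPI. The HCC1569 and TDF cells had been plated at 800 per well in 384-well plates (RPMI, 10% FBS) and treated in triplicate with compounds at 10 µM for 24 h at 37 °C. The values are the median of replicates of H1.0 nuclear intensity or cell number, as percent of the plate control. Smoothing for positional effects was applied to HCC1569 data.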

The test system of test [2] is TDF. Described as above. In short, it runs like this: as §1
In test [3] the test system is TDF. The experiment in a line: H1.0 immunofluorescence intensity relative to DMSO (% of DMSO); higher = stronger H1.0 induction, active = 120 or more. In short, it runs like this:
as §1

The test system of test [4] is HCC1569. Kind of test: H1.0 immunofluorescence intensity relative to DMSO (% of DMSO); higher = stronger H1.0 induction, active = 140 or more. In short, it runs like this:
as §1
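For H1.0 immunofluorescence intensity relative to DMSO in this document: TDF is a line of transformed human dermal fibroblasts of mesenchymal origin.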
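For cell number relative to DMSO in this document: TDF denotes transformed human dermal fibroblasts of mesenchymal origin.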

In the case of `O=C1C(SCCO)=C(SCCO)C(=O)c2ccccc21` [2,3-bis[(2-hydroxyethyl)sulfanyl]naphthoquinone], the cell number in the test with HCC1569 [1] was 36.5; in the test on TDF [2], 84.6. The H1.0 immunofluorescence intensity was 103 (inactive) in the test on TDF [3] and 446 (active) in the test with HCC1569 [4].

Consider `CNc1nc(-c2ccc3c(N)n[nH]c3c2)cc(N2C[C@@H](C(=O)NC3CCCCC3)CC[C@H]2C)n1`, for which the cell number with HCC1569 [1] is 52.3; in the test on TDF [2], 77.9. Moreover, the results for the H1.0 immunofluorescence intensity with TDF [3] and in the test on HCC1569 [4] were 115 (inactive) and 161 (active), respectively.

For the compound `C=C(C)C1CCC2(CO)CCC3(C)C(CCC4C5(C)CCC(O)C(C)(C)C5CCC43C)C12` (stereo not drawn) [Betulin], the cell number with HCC1569 [1] was 107; in the test on TDF [2], 99.2. The H1.0 immunofluorescence intensity in the test on TDF [3] was 98.9 (inactive); with HCC1569 [4] it was 95.6 (inactive).

As for `CCC(C)C(=O)OC1CC(O)C=C2C=CC(C)C(CCC3CC(O)CC(=O)O3)C21` (stereo not drawn) [Pravastatin Lactone], the cell number in the test on HCC1569 [1] worked out at 101; with TDF [2] it was 109. Also, the figures for the H1.0 immunofluorescence intensity with TDF [3] and in the test on HCC1569 [4] were 91.6 (inactive) and 110 (inactive), respectively.

Take `S=C([S-])OC1CC2CC1C1CCCC21.[K+]` (stereo not drawn): the cell number was 102 with HCC1569 [1] and 97.1 with TDF [2]. Further, the H1.0 immunofluorescence intensity in the test with TDF [3] was 90.2 (inactive); with HCC1569 [4], 98.2 (inactive).

As to `O=c1cc(-c2ccc(O)cc2)oc2cc(OC3OC(CO)C(O)C(O)C3O)c(C3OC(CO)C(O)C(O)C3O)c(O)c12` (stereo not drawn) [Saponarin], the figures for the cell number with HCC1569 [1] and in the test with TDF [2] were 98.8 and 89.5, respectively. For the same compound, the H1.0 immunofluorescence intensity in the test with TDF [3] is 108 (inactive); in the test on HCC1569 [4], 94.4 (inactive).

With `CCC1C(=O)N(C)c2cnc(Nc3ccc(C(=O)NC4CCN(C)CC4)cc3OC)nc2N1C1CCCC1` (stereo not drawn), the cell number is 27.1 in the test with HCC1569 [1] and 32.4 with TDF [2]. Besides, the H1.0 immunofluorescence intensity in the test on TDF [3] is 157 (active); in the test on HCC1569 [4] it was 136 (inactive).

On to `COc1c2ccoc2cc2oc(C)cc(=O)c12` [Visnagin], for which the cell number in the test on HCC1569 [1] was found to be 103; with TDF [2], 102. In addition, the H1.0 immunofluorescence intensity in the test with TDF [3] was 94.7 (inactive); in the test with HCC1569 [4] it was 82.3 (inactive).

With `C=CC1CN2CCC1CC2C(O)c1ccnc2ccc(OC)cc12.Cl.O.O` (stereo not drawn), the figures for the cell number in the test with HCC1569 [1] and in the test on TDF [2] were 99.036 ± 0.095 and 99.4 ± 3.1, respectively. The results for the H1.0 immunofluorescence intensity in the test on TDF [3] and in the test with HCC1569 [4] were 98.1 (inactive) and 92.6 (inactive), respectively.

Regarding `COC(=O)c1ccc(O)c2[nH]c3c(C=O)c(O)cc(=O)c-3nc12` [Lomofungin], the results for the cell number in the test with HCC1569 [1] and with TDF [2] were 105 and 117, respectively. For the same compound, the results for the H1.0 immunofluorescence intensity with TDF [3] and with HCC1569 [4] were 94.3 (inactive) and 101 (inactive), respectively.

Turning to `CCCCCC=CCC(O)C=CC=CC=CC(O)CCCC(=O)O` (stereo not drawn) [Leukotriene B4], the values for the cell number in the test on HCC1569 [1] and in the test on TDF [2] were 105 and 98.8, respectively. Besides, the H1.0 immunofluorescence intensity in the test on TDF [3] was 93.3 (inactive); in the test on HCC1569 [4] it was 102 (inactive).

For `CCCCCCCCCCCCCCC(O)C(O)C(N)CO` (stereo not drawn) [Phytosphingosine], the values for the cell number in the test on HCC1569 [1] and in the test with TDF [2] were 98.8 and 75.6, respectively. Besides, the values for the H1.0 immunofluorescence intensity in the test with TDF [3] and with HCC1569 [4] were 124 (active) and 104 (inactive), respectively.

Take `CN(C)c1ccc(O)c2c1CC1CC3C(N(C)C)C(=O)C(C(N)=O)=C(O)C3(O)C(=O)C1=C2O.Cl` (stereo not drawn) [Minocycline hydrochloride]: the cell number in the test with HCC1569 [1] was 99; in the test with TDF [2] it was 109. Moreover, the H1.0 immunofluorescence intensity in the test with TDF [3] was 99.7 (inactive); in the test with HCC1569 [4], 100 (inactive).

Consider `CCCCCCCNC1CCCC1CCCCCCC(=O)O` (racemic), for which the cell number in the test on HCC1569 [1] turned out to be 99.7; in the test with TDF [2], 93.5. The H1.0 immunofluorescence intensity with TDF [3] is 88.5 (inactive); in the test with HCC1569 [4], 89.4 (inactive).

As for `C[N+](C)(C)CCOC(=O)CCC(=O)OCC[N+](C)(C)C.O.O.[Cl-].[Cl-]`, the cell number in the test on HCC1569 [1] is 103; in the test with TDF [2], 104. Besides, the H1.0 immunofluorescence intensity in the test with TDF [3] was 92.5 (inactive); in the test on HCC1569 [4] it was 102 (inactive).

Regarding `O=C(Nc1c(Cl)cncc1Cl)c1ccc(OC(F)F)c(OCC2CC2)c1`, the cell number with HCC1569 [1] was determined as 99.9; with TDF [2], 92.1. Besides, the H1.0 immunofluorescence intensity with TDF [3] was 95.6 (inactive); in the test on HCC1569 [4], 101 (inactive).

Turning to `NC(=NCc1ccccc1)NC(=O)c1nc(Cl)c(N)nc1N` [Benzamil], the cell number with HCC1569 [1] and in the test on TDF [2] was 99.9 each time. In addition, the figures for the H1.0 immunofluorescence intensity in the test with TDF [3] and in the test with HCC1569 [4] were 98.7 (inactive) and 112 (inactive), respectively.

As for `Cl.NCC1OC(C23CC4CC(CC(C4)C2)C3)Cc2c1ccc(O)c2O` (stereo not drawn), the figures for the cell number in the test with HCC1569 [1] and in the test on TDF [2] were 73.5 and 68.9, respectively. Besides, the H1.0 immunofluorescence intensity was 102 (inactive) in the test on TDF [3] and 129 (inactive) in the test on HCC1569 [4].

Regarding `CCN(CC)CCNC(=O)c1cc(Cl)c(N)cc1OC.Cl` [Metoclopramide hydrochloride], the cell number in the test with HCC1569 [1] came out at 107; in the test on TDF [2], 106. In addition, the results for the H1.0 immunofluorescence intensity with TDF [3] and in the test with HCC1569 [4] were 94.3 (inactive) and 87.4 (inactive), respectively.

`CC(=O)Oc1ccccc1C(=O)O` [Acetylsalicylic acid]: the cell number with HCC1569 [1] amounted to 101; in the test with TDF [2] it was 98.8. In addition, the results for the H1.0 immunofluorescence intensity in the test on TDF [3] and in the test on HCC1569 [4] were 89.6 (inactive) and 88.3 (inactive), respectively.

In the case of `COc1cc2c3cc1Oc1c(OC)c(OC)cc4c1C(Cc1ccc(OC(=O)c5ccc([N+](=O)[O-])cc5)c(c1)Oc1ccc(cc1)CC3N(C)CC2)N(C)CC4` (stereo not drawn) [E6 Berbamine], the cell number in the test on HCC1569 [1] is 90.2; in the test with TDF [2], 95.2. Further, the values for the H1.0 immunofluorescence intensity with TDF [3] and in the test with HCC1569 [4] were 98.8 (inactive) and 97.7 (inactive), respectively.

On to `CCc1nn(CCCN2CCN(c3cccc(Cl)c3)CC2)c(=O)n1CCOc1ccccc1`, for which the figures for the cell number in the test on HCC1569 [1] and with TDF [2] were 92.2 and 95, respectively. In addition, the H1.0 immunofluorescence intensity in the test on TDF [3] was 95.3 (inactive); with HCC1569 [4], 122 (inactive).
